# In PubChem BioAssay (Tox21):
# Values joined by “and” are separate entries in the source; they are usually repeats but may differ in a detail not shown here. Equal values may be shown once. Inconclusive results are not listed. A call without a number means that no potency is given here. More than one record can exist for a structure, and the calls need not agree. Active and inactive are the calls of the source. Unless noted, the call rests on the fitted dose curve; in most records, active means well fitted curve in the direction sought with a large enough effect in the repeat runs; inconclusive means weak or mixed curves; inactive means no such curve, though single readings can be large; an effect the other way counts as inactive or inconclusive.
# Assays:
# [1] = molecular target: Nuclear receptor subfamily 1 group I member 3 (Homo sapiens) (UniProt Q14994); assay: qHTS assay to identify small molecule antagonists of the constitutive androstane receptor (CAR) signaling pathway (AID 1224838);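 further: HepG2 cells stably expressing hCAR with CYP2B6 luciferase reporter stimulated by CITCO; nearly all actives have a fitted effect of over 40% in size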
# Procedure, shortened: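 Luminescence from a CYP2B6-2.2kb promoter reporter in hCAR-expressing HepG2 cells reflects CAR signaling. Cells received compounds at 15 concentrations and 50 nM CITCO (final), then incubated 24 h at 37 C/5% CO2.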
# [2] = molecular target: Nuclear receptor subfamily 1 group I member 3 (Homo sapiens) (UniProt Q14994); assay: qHTS assay to identify small molecule agonists of the constitutive androstane receptor (CAR) signaling pathway (AID 1224839); further: nearly all actives have a fitted effect of over 15% in size
# Procedure, shortened: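 Double-stable HepG2 cells (hCAR, CYP2B6-2.2kb) seeded 4 h before compound addition. Exposure 24 h with 0.75 uM PK11195 final. Luciferase detected by ONE-Glo.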
# [3] = qHTS assay to identify small molecule antagonists of the estrogen related receptor signaling pathway with the pleiotropic PPARgamma coactivator (PGC) from Tox21 10K library - cell viability counter screen (AID 1224840; active means well fitted cell-killing curve with a large enough effect in the repeat runs, not every such curve was filed as active; further: nearly all actives have a fitted effect of over 40% in size)
# Procedure, shortened: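 Cell viability is measured by CellTiter-Fluor fluorescence in PGC/ERR cells that receive compounds after a 6-hour attachment period and are then incubated 17.5 hours at 37 C.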
# [4] = qHTS assay to identify small molecule antagonists of the estrogen related receptor signaling pathway with the pleiotropic PPARgamma coactivator (PGC) from Tox21 10K library (AID 1224841; call rule not given here; further: actives are mostly falling curves and most rising ones were filed inactive; nearly all actives have a fitted effect of over 50% in size)
# Procedure, shortened: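 Cells stably carrying the PGC/ERR reporter, seeded at 2,000 per well, received pin-transferred compounds 6 h post-plating. Exposure lasted 18 h at 37 C. Signal: One-Glo luminescence.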
# [5] = qHTS assay to identify small molecule agonists of the estrogen related receptor signaling pathway with the pleiotropic PPARgamma coactivator (PGC) from Tox21 10K library (AID 1224842); further: nearly all actives have a fitted effect of over 15% in size
# Procedure, shortened: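 Luminescence from One-Glo (30 min, room temperature) measured after PGC/ERR cells had 18 h at 37 C with pinned compound (23 nL in DMSO). Cells had been seeded at 2,000 per well and pre-incubated 6 h.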
# [6] = molecular target: Thyrotropin receptor (Homo sapiens) (UniProt P16473); assay: qHTS assay to identify small molecule agonists of the thyroid stimulating hormone receptor (TSHR) signaling pathway (AID 1224843; calls by dose curve; further: nearly all actives have a fitted effect of over 45% in size)
# Procedure, shortened: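 Agonist activity read as cAMP rise via d2/cryptate HTRF competition, 1 h room-temperature detection, in HEK293 cells expressing TSHR. Fifteen-point titrations, each run in triplicate, with a 30 min room-temperature incubation beforehand.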
# [7] = qHTS assay to identify small molecule agonists of the hypoxia (HIF-1) signaling pathway - cell viability counter screen (AID 1224844; calls by dose curve; further: nearly all actives have a fitted effect of over 50% in size)
# Procedure, shortened: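 Viability counter screen: HRE-bla ME-180 cells plated 5 hrs before compound addition, treated 17 hrs at 37C and 5% CO2, then CellTiter-Glo added after the FRET reporter read; luminescence after 30 min.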
# [8] = qHTS assay to identify small molecule agonists of the constitutive androstane receptor (CAR) signaling pathway - cell viability counter screen (AID 1224836); further: nearly all actives have a fitted effect of over 45% in size
# Procedure, shortened: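 Using CellTiter-Fluor, viability of HepG2 cells harbouring hCAR and CYP2B6-2.2kb was measured following 23 h incubation with a 15-concentration compound series plus PK11195 (0.75 uM final).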
# [9] = qHTS assay to identify small molecule antagonists of the constitutive androstane receptor (CAR) signaling pathway - cell viability counter screen (AID 1224837); further: nearly all actives have a fitted effect of over 45% in size
# Procedure, shortened: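 Cells are seeded, rested 4 hr at 37 C/5% CO2, dosed with compound (15-point series) and 50 nM CITCO, incubated a further 23 hr, and then CellTiter-Fluor reagent is added before fluorescence is read. The line is HepG2 with stable hCAR and CYP2B6-2.2kb.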
# Potency means the concentration at half of the fitted maximal effect.
# Chain of Thyrotropin receptor (Homo sapiens) (P16473 whole entry, looked up): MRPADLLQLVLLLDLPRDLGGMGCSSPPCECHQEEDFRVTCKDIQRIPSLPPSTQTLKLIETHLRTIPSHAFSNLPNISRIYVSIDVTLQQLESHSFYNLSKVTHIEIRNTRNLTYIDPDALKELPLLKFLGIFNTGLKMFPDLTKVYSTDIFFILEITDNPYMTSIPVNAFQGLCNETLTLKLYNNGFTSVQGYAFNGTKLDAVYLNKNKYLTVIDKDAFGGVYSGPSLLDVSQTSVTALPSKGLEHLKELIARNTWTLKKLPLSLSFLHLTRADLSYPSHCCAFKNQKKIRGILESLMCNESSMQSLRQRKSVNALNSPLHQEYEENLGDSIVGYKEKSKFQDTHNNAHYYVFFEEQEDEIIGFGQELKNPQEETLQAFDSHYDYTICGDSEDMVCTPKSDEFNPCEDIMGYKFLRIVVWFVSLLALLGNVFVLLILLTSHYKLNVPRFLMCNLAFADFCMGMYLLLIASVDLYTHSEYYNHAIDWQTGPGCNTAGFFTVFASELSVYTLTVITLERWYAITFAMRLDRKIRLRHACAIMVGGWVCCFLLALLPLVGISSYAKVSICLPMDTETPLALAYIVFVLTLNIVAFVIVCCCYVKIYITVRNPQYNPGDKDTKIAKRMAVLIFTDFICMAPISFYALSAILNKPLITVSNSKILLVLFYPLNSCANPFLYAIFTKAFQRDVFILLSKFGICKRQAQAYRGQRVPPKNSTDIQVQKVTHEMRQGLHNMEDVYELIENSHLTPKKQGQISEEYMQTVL
# Chain of Nuclear receptor subfamily 1 group I member 3 (Homo sapiens) (Q14994 whole entry, looked up): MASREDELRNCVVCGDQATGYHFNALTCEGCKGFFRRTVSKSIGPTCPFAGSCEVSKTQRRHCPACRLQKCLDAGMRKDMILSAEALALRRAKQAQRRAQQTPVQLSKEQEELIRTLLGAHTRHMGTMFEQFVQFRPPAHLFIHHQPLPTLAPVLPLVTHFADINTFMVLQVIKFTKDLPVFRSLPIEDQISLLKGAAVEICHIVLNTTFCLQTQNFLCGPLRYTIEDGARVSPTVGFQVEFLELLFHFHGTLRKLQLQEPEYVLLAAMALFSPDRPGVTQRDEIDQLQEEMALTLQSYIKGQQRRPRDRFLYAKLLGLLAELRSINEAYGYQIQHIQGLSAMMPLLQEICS
Structure (SMILES),Potency [1],Potency [2],Potency [3],Potency [4],Potency [5],Potency [6],Potency [7],Potency [8],Potency [9]
Cc1cc(OCCOCC[N+](C)(C)Cc2ccccc2)ccc1C(C)(C)CC(C)(C)C,inactive,inactive,48.3 µM (active),30.5 µM (active) and 7.5 µM (active),inactive,27.1 µM (active) and 15 µM (active),24.4 µM (active) and 23.9 µM (active),–,–
NC12CC3CC(CC(C3)C1)C2,–,–,inactive,–,–,–,inactive,inactive,inactive
CC(C)(C)NC(=O)[C@@H]1CN(Cc2cccnc2)CCN1C[C@@H](O)C[C@@H](Cc1ccccc1)C(=O)N[C@H]1c2ccccc2C[C@H]1O,–,–,inactive,–,–,–,inactive,inactive,inactive
Oc1c(Cl)cc(Cl)cc1Sc1cc(Cl)cc(Cl)c1O,17.3 µM (active) and 62.1 µM (active),inactive,–,–,inactive,inactive,19.5 µM (active) and 24.5 µM (active) and inactive,inactive,–
CC(C)(c1ccccc1)c1ccc(Nc2ccc(C(C)(C)c3ccccc3)cc2)cc1,inactive,inactive,inactive,inactive,inactive,inactive,inactive,–,inactive
[Cl][In]([Cl])[Cl],inactive,–,inactive,–,–,–,inactive,inactive,inactive
NC(N)=NC(=O)Cc1c(Cl)cccc1Cl,inactive,inactive,inactive,inactive,inactive,inactive,inactive,–,inactive
CCCOC(=O)c1cc(O)c(O)c(O)c1,inactive,inactive and 19.3 µM (active),–,inactive,4.31 µM (active),–,inactive,inactive,inactive
NC(=Nc1ccccc1)Nc1ccccc1,–,–,inactive,inactive,–,–,inactive,3.86 µM (active),–
CCN(CC)CCOc1ccc(/C(=C(\Cl)c2ccccc2)c2ccccc2)cc1,inactive,–,49.6 µM (active),–,–,–,39.7 µM (active),–,inactive
OCCOCCN1CCN(C(c2ccccc2)c2ccc(Cl)cc2)CC1 (configuration not stated),inactive,inactive,47.9 µM (active) and inactive,–,–,inactive,9.64 µM (active),–,–
CCCCCCCCCCCCCC[P+](CCCC)(CCCC)CCCC,12.1 µM (active) and 15.4 µM (active),–,21.6 µM (active) and 27.3 µM (active),–,–,inactive,21.8 µM (active) and 21.9 µM (active),19.2 µM (active) and 24.3 µM (active),17.1 µM (active) and 27.3 µM (active)
CCN(CC)C(=O)Nc1ccc(OCC(O)CNC(C)(C)C)c(C(C)=O)c1 (configuration not stated),inactive,inactive,inactive,inactive,inactive,inactive,inactive,–,inactive
Nc1ccc(O)cc1,–,–,35.7 µM (active) and inactive,45 µM (active) and inactive,inactive,inactive,50.9 µM (active) and inactive,–,–
CN(C)c1ccc(C(=C2C=CC(=[N+](C)C)C=C2)c2ccccc2)cc1,4.73 µM (active) [middle of 4 runs],–,3.44 µM (active) and 6.68 µM (active) and 4.73 µM (active),–,inactive,–,11 µM (active) and 5.35 µM (active),–,–
Clc1ccc2c(c1)C(N1CCNCC1)=Nc1ccccc1O2,–,–,inactive,–,–,–,inactive,–,–
CNCCC(Oc1ccc(C(F)(F)F)cc1)c1ccccc1 (configuration not stated),29.8 µM (active),–,67.7 µM (active) and 29.8 µM (active),–,–,–,–,–,–
OCC(CO)N[C@H]1C[C@](O)(CO)[C@@H](O)[C@H](O)[C@H]1O,inactive,–,inactive,inactive,inactive,–,inactive,–,inactive
Cc1cc(Cc2cc(C)cc(C(C)(C)C)c2O)c(O)c(C(C)(C)C)c1,19.4 µM (active) and 43.3 µM (active),inactive,48.8 µM (active) and 43.3 µM (active),48.8 µM (active) and 30.6 µM (active),inactive,43.5 µM (active) and inactive,9.82 µM (active) and 9.77 µM (active),61.4 µM (active),–
CC(=O)N[C@@H](CS)C(=O)O,inactive,–,inactive,–,–,inactive,inactive,–,inactive
COC(=O)[C@H]1[C@H]2C[C@@H]3c4[nH]c5cc(OC)ccc5c4CCN3C[C@H]2C[C@@H](OC(=O)c2cc(OC)c(OC)c(OC)c2)[C@@H]1OC,–,–,inactive,43.2 µM (active) and 15.8 µM (active),inactive,inactive,24.5 µM (active) and 31.8 µM (active) and inactive,inactive,inactive
COc1ccc(CCN(C)CCCC(C#N)(c2ccc(OC)c(OC)c2)C(C)C)cc1OC (configuration not stated),–,–,inactive,–,–,–,inactive,–,–
Nc1nc2ccccc2[nH]1,inactive,–,inactive,–,–,inactive,inactive,inactive,inactive
CCn1c2ccccc2c2cc(N)ccc21,inactive,10.8 µM (active) and 15.4 µM (active) and 30.6 µM (active),inactive,–,inactive,–,inactive,–,inactive
CNC1(C)C2CCC(C2)C1(C)C (configuration not stated),inactive,–,inactive,inactive,inactive,–,inactive,inactive,inactive
CC(=O)CC(C)=O,–,–,inactive,inactive,inactive,inactive,inactive,inactive,inactive
COC(=O)/C=C/c1ccccc1,inactive,–,inactive,–,–,–,inactive,–,inactive
O,–,–,inactive,–,–,inactive,inactive,inactive,inactive
CC(C)(C)NCC(O)c1cc(O)cc(O)c1 (configuration not stated),–,–,inactive,–,–,–,inactive,–,inactive
CO[Si](OC)(OC)c1ccccc1,inactive,–,inactive,inactive,inactive,inactive,inactive,–,inactive
